# In all, about 2,300 compounds went through this assay and about 350 (15%) were called active. How the calls were made is not given here. Only a sample is shown. Measured potencies and affinities stand elsewhere.
# Assay: HepG2 cell cytotoxicity, dose response, cytotoxicity control for non-replicating M. tuberculosis project (AID 489018);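 further: HepG2 human liver cells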
# Settings: series mostly up to 20 µM
row,SMILES,outcome
1,OCC1(CCOc2ccccc2)CCN(Cc2cc(Cl)ccc2O)CC1,inactive
2,COc1ccc(C2(O)CCN(CCCCOc3ccccc3)CC2)cc1,inactive
3,Clc1cccc(OCCN2CCN(CCOc3cccc(Cl)c3)CC2)c1,inactive
4,CC(C)Cn1c(N)c(C(=O)COC(=O)c2cnc(Cl)c(Cl)c2)c(=O)n(C)c1=O,inactive
5,O=C(Oc1cccnc1)c1ccc(Cl)c(Cl)c1,inactive
6,CC(=O)c1ccc(-n2cc(-c3ccc(C(C)(C)C)cc3)[n+]3c2SCCC3)cc1,inactive
7,Cn1c(=O)c(Oc2ccc(F)cc2)c(O)c2ccccc21,inactive
8,O=C(Nc1nccs1)c1ccc(COc2ccc(Cl)cc2)o1,inactive
9,COc1cccc(COC(=O)CCNC(=O)c2ccc(Cl)cc2)c1OC,inactive
10,O=C(Oc1ccccc1)c1ccc(COC(=O)c2cnccn2)cc1,inactive
11,NC1=NC[C@H](Cc2ccccc2)N1CCCCC1CCCCC1,inactive
12,CCCC(=O)N1CCC(Cc2ccccc2)CC1,inactive
13,Cc1ccc(NC(C)C(=O)N/N=C/c2ccc([N+](=O)[O-])s2)cc1 (configuration not stated),inactive
14,COc1ccc2cc(C(=O)C3CCCN(Cc4ccccn4)C3)ccc2c1 (configuration not stated),inactive
15,Cc1ccc(NC(CC(=O)c2ccccc2)C(=O)O)cc1Cl (configuration not stated),inactive
16,COc1ccc(C(=O)CCN2CCCCCC2)cc1,inactive
17,CC(CN1CCOCC1)OC(=O)c1ccc2c(c1)OCCO2 (configuration not stated),inactive
18,CC(C)COc1ccc(C(=O)CCN2CCCCC2)cc1,inactive
19,CCOc1ccc(C(=O)CCN2CCCCCC2)cc1,inactive
20,CC(CN1CCOCC1)OC(=O)c1ccc(Br)cc1 (configuration not stated),inactive
21,CC(NC(=O)OCc1ccccc1)c1ccccc1 (configuration not stated),inactive
22,CC(=O)c1cc2c(ccc3ccccc32)oc1=O,inactive
23,Cc1c([N+](=O)[O-])cnc(Sc2ccccc2)c1[N+](=O)[O-],inactive
24,O=C(C/C=N\OCc1ccc([N+](=O)[O-])cc1)Nc1ccccc1,inactive
25,Cc1nnc(N/N=C/c2cccc(OCc3ccc(Cl)c(Cl)c3)c2)n1N,inactive
26,O=C(CN1CCC(NC(=O)c2cccc(F)c2)CC1)Nc1ccc(Br)cc1,inactive

row,SMILES,outcome
1,COc1cccc(NC(=O)c2cnc(SC)nc2)c1,inactive
2,CCOC(=O)c1c(C)nc2c3ccccc3ccn12,inactive
3,COC(=O)c1ccc(N2CCN(CCNC(=O)Nc3ccc(OC)cc3)CC2)cc1,inactive
4,COC(=O)COc1ccc2c(=O)c(Oc3ccccc3)c(C)oc2c1,inactive
5,O=C(CCSc1ccccc1)N1CCCC1,inactive
6,O=C(CCN1CCCCCC1)c1ccccc1,inactive
7,O=C(Nc1nc(-c2cc(F)ccc2F)cs1)c1ccccn1,inactive
8,Cc1ccc2nc(NC(=O)c3ccccn3)sc2c1,inactive
9,O=C(Nc1nccs1)c1ccccn1,inactive
10,Cc1cnc(NC(=O)c2ccccn2)s1,inactive
11,CC1=C(/C=C/C(C)=N\NC(=O)c2ccncc2)C(C)(C)CCC1,inactive
12,O=C(COC(=O)COc1ccc(Nc2ccccc2)cc1)NCc1ccco1,inactive
13,O=C(COc1ccccc1)Nc1nnc(-c2ccc(Cl)cc2)o1,inactive
14,CC(C)Cc1cc(C(=O)Nc2ccc(F)cc2F)no1,inactive
15,O=C(Nc1c(F)cc(F)cc1Br)c1cc(-c2ccccc2)on1,inactive
16,O=C(N/N=C\c1ccc([N+](=O)[O-])s1)C1COc2ccccc2O1 (configuration not stated),inactive
17,O=C(CCSc1nnc(-c2ccncc2)o1)Nc1cccc(Cl)c1,inactive
18,CCn1ccc(C(=O)Nc2cccc(Cl)c2)n1,inactive
19,Cc1noc2ncnc(Sc3ccc(Br)cc3)c12,inactive
20,O=c1cc(-c2ccccc2Cl)oc2c([N+](=O)[O-])c(O)cc(O)c12,inactive
21,O=C1C=C(Nc2ccc(F)cc2)c2ccccc2C1=O,inactive
22,CCOC(=O)c1ccc(NC2=CC(=O)C(=O)c3ccccc32)cc1,inactive
23,CCN(CC)S(=O)(=O)c1ccc(C(=O)OCn2nnc3ccccc3c2=O)cc1,inactive
24,O=c1cc(-c2ccccc2Cl)oc2ccc([N+](=O)[O-])c(O)c12,inactive
25,CCC/C(=N\NC(=O)c1ccco1)c1ccc(Cl)s1,inactive
26,CCCc1cc(C(=O)Nc2ccccc2SC)no1,inactive

row,SMILES,outcome
1,O=c1oc(/C=C/c2ccc([N+](=O)[O-])s2)nc2ccccc12,inactive
2,Cc1cc(C(=O)N/N=C/c2ccc([N+](=O)[O-])s2)n[nH]1,inactive
3,Cc1cc(C)n(CC(=O)N/N=C/c2ccc([N+](=O)[O-])s2)n1,inactive
4,Cc1ccc(C(=O)N/N=C\c2ccc([N+](=O)[O-])s2)cn1,inactive
5,CCOC(=O)c1cc(-c2csc(COc3ccccc3)n2)on1,inactive
6,O=C(N/N=C\C=C\c1ccco1)c1cncc(Br)c1,inactive
7,CS(=O)(=O)Nc1cccc2cccnc12,inactive
8,Cc1cc(C)n2nc(S(=O)(=O)Nc3c(Cl)cccc3Cl)nc2n1,inactive
9,O=C(OCc1nnc(-c2ccccc2)o1)c1cc([N+](=O)[O-])ccc1Cl,inactive
10,O=c1c2cc(Cl)ccc2nc(-c2ccccc2Cl)n1O,inactive
11,CCOC(=O)c1ccc(COC(=O)c2ccc(-c3nnc(-c4ccccc4)o3)cc2)o1,inactive
12,Cc1cc(OCCCCn2ccnc2)cc(C)c1Cl,inactive
13,O=C(c1ccc([N+](=O)[O-])cc1[N+](=O)[O-])N1CCc2ccccc21,inactive
14,Cc1ccc(S(=O)(=O)CCC(=O)Nc2nc(-c3ccncc3)cs2)cc1,inactive
15,CC(/C=C/c1ccccc1F)=N\NC(=O)c1ccccc1,inactive
16,O=S1(=O)C=C(Sc2nc3cc(Cl)ccc3o2)c2ccccc21,inactive
17,O=C1c2ccccc2CC1Sc1nnc(-c2ccncc2)o1 (configuration not stated),inactive
18,O=C(O)c1[nH]c(=O)[nH]c(=O)c1F,inactive
19,CC1=NN(c2ccccc2)C(=O)C1C(=O)c1ccccc1 (configuration not stated),inactive
20,Nc1nc2ccccc2n1C(=O)c1ccc(F)cc1,inactive
21,OC(COc1ccccc1Cl)CN1CCN(CC(O)COc2ccccc2Cl)CC1 (configuration not stated),inactive
22,C=CCc1ccc(OCC(O)CN2CCN(Cc3ccc(Cl)cc3)CC2)c(OC)c1 (configuration not stated),inactive
23,CCC(=O)Nc1nc2ccccc2n1Cc1ccccc1,inactive
24,O=C(COc1ccccc1)NCCSCc1ccc(Cl)cc1,inactive
25,O=C(Nc1ncc([N+](=O)[O-])s1)c1ccc2c(c1)OCO2,inactive
